According to PubChem BioAssay (EPA / NIEHS):
Active and inactive are the calls of the source. Rule for the calls: active = hit-call score of the fitted dose curve at least 0.9, where 1 is the maximum; inactive = score below 0.9.

Each molecule was assayed against Retinoic acid receptor alpha (Homo sapiens) (UniProt P10276) (assay: ATG_DR5_RAR_CIS: Attagene CIS-FACTORIAL HepG2 Assay for human Retinoic Acid Receptor Alpha (RARE), DR5 submotif (AID 2282934;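 for AC50: reporter responds to endogenous RAR alpha beta and gamma in HepG2 not RARA alone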)). Details: HepG2 Attagene cis-factorial RARE DR5 reporter, mRNA; actives raise or lower the signal.
Retinoic acid receptor alpha (Homo sapiens), sequence (P10276 whole entry, looked up): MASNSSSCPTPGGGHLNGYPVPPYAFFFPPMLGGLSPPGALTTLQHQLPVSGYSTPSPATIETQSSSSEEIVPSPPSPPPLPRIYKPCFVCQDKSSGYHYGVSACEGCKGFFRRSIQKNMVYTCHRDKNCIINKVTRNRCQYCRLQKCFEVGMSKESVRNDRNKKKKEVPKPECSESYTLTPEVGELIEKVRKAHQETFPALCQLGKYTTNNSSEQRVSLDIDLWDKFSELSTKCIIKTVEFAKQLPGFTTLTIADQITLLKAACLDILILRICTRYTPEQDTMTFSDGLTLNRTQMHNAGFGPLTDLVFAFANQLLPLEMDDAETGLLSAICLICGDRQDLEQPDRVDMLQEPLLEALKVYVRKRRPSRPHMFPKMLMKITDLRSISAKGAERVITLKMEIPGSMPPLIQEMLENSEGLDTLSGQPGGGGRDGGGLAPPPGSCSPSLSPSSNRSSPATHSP
Experimental: ATG_CIS is a cell-based, multiplexed-readout assay that uses HepG2, a human liver cell line, with measurements taken at 24 hours after chemical dosing in a 24-well plate.ATG_DR5_RAR_CIS is one of 52 assay component(s) measured or calculated from the ATG_CIS assay. It is designed to make measurements of mRNA induction, a form of inducible reporter, as detected with fluorescence intensity signals by Reverse transcription polymerase chain reaction (RT-PCR) and Capillary electrophoresis technology.Data from the assay component ATG_DR5_RAR_CIS was analyzed into 1 assay endpoint. This assay endpoint, ATG_DR5_CIS, was analyzed with bidirectional fitting relative to DMSO as the negative control and baseline of activity. Using a type of inducible reporter, measures of mRNA for gain or loss-of-signal activity can be used to understand the reporter gene at the transcription factor-level as they relate to the gene RARA and RARB and RARG. Furthermore, this assay endpoint can be referred to as a primary readout, because this assay has produced multiple assay endpoints where this one serves a reporter gene function. To generalize the intended target to other relatable targets, this assay endpoint is annotated to the nuclear receptor intended target family, where the subfamily is non-steroidal.
Human liver HepG2 cells are transiently transfected with multiple reporter transcription units (MRTUs) in 6-well plates using FuGene 6 reagent (Roche; 3 ml FuGene/1 mg DNA). The MRTU constructs are regulated by a cis-regulating element (promoter). […] A major difference between the CIS and TRANS system is that in CIS activities of endogenous TFs are measured, whereas the TRANS assay evaluates changes in activities of exogenous, chimeric NR-Gal4 proteins. […] At the end of 24 hour incubation, total RNA was isolated using TriZol reagent (Invitrogen). The isolated RNA is then reverse-transcribed using oligo(dT) primer and Mo-MLV reverse transcriptase (Invitrogen) with DNAse I (Ambion) treatment for 30 min. The one-tenth of the produced cDNA was amplified by PCR using Taq DNA polymerase (Invitrogen) and two reporter sequence-specific primers. The PCR products were fluorescently labeled by primer extension with 6-arboxyfluorescein (6-FAM) 5'-labeled reporter sequence-specific primer (2 min at 95 C, 20 s at 68 C and 10 min at 72 C) and these products were digested with 5U of HpaI (New England Biolabs) for 2h at 37 C. The fragments were purified using Qiaquick PCR columns (Qiagen), analyzed on an ABI 3130xL genetic analyzer (Applied Biosystems) with peak positions identified by using a set of X-rhodamine (ROX)-labeled MapMarker1000 molecular weight standards (BioVentures). The raw capillary electrophoresis data was processed using Attagraph software (Attagene).

Question: `Cc1c(O)cccc1O` was tested. Which outcome did it give?
Answer: Its outcome is “inactive”.

Question: For `CC/C=C\CCOC(=O)c1ccccc1O`, which outcome is on record?
Answer: Its outcome is “inactive”.

Question: For `CCC(C)(O)CCCC(C)C` (stereo not given), which outcome is on record?
Answer: Its outcome is “inactive”.

Question: How did the outcome turn out when `Nc1ccc(C(=O)O)cc1` was run?
Answer: Its outcome is “inactive”.

Question: How did the outcome turn out when `CC1CCC(=O)C1=O` (stereo not given) was run?
Answer: The outcome was “inactive”.

Question: With `C=C[C@@]1(C)CC(=O)[C@]2(O)[C@@]3(C)[C@@H](O)CCC(C)(C)[C@@H]3[C@H](O)[C@H](OC(C)=O)[C@@]2(C)O1` as the molecule, how does the AC50 read?
Answer: Its AC50 is 3.81 µM (active).

Question: For `CC1(C)[C@@H]2CC[C@@]1(C)C(=O)C2`, which outcome is on record?
Answer: Its outcome is “inactive”.

Question: How did the outcome turn out when `CCCCC1CCC(=O)O1` (stereo not given) was run?
Answer: Its outcome is “inactive”.

Question: Which AC50 does the source give for `c1ccc2sc(SSN3CCOCC3)nc2c1` here?
Answer: Its AC50 is 170 µM (active).

Question: For `CC12CCC(CC1)C(C)(C)O2`, which outcome is on record?
Answer: The outcome was “inactive”.

Question: With `CCCC/C=C/C=C\C=O` as the molecule, how does the outcome read?
Answer: The outcome was “inactive”.

Question: For `CCCCOCCOCCOC(C)=O`, which outcome is on record?
Answer: Its outcome is “inactive”.

Question: With `CC=C(C)C=CC=C(C)C` as the molecule, how does the outcome read?
Answer: Its outcome is “inactive”.

Question: For `CCc1cccc(C)c1N(C(=O)CS(=O)(=O)O)C(C)COC` (stereo not given), which outcome is on record?
Answer: Its outcome is “inactive”.

Question: For `CC(CC(C)C)=NO`, which outcome is on record?
Answer: Its outcome is “inactive”.

Question: How did the outcome turn out when `CCCCC/C=C\C/C=C\CCCCCCCC(=O)O` was run?
Answer: The outcome was “inactive”.

Question: For `CCC(C)N` (stereo not given), which outcome is on record?
Answer: Its outcome is “inactive”.

Question: With `CC(C)(C)NC(=O)[C@H]1CC[C@H]2[C@@H]3CC[C@H]4NC(=O)C=C[C@]4(C)[C@H]3CC[C@]12C` as the molecule, how does the outcome read?
Answer: The outcome was “inactive”.

Question: Which outcome does the source give for `CC(=O)CC(=O)Nc1ccccc1C` here?
Answer: The outcome was “inactive”.

Question: How did the outcome turn out when `CC1C(C)(C)C2=C(C(=O)CCC2)C1(C)C` (stereo not given) was run?
Answer: Its outcome is “inactive”.

Question: Which outcome does the source give for `CC(C)[N+](C)(CCOC(=O)C1c2ccccc2Oc2ccccc21)C(C)C` here?
Answer: The outcome was “inactive”.

Question: How did the outcome turn out when `Cc1c(Cl)cccc1Cl` was run?
Answer: The outcome was “inactive”.

Question: With `CCCSSCCC` as the molecule, how does the outcome read?
Answer: The outcome was “inactive”.

Question: How did the outcome turn out when `CC(C)(C)C1CCC(=O)CC1` was run?
Answer: Its outcome is “inactive”.

Question: How did the outcome turn out when `CCc1occc(=O)c1O` was run?
Answer: The outcome was “inactive”.

Question: With `CCCCCCC=O` as the molecule, how does the outcome read?
Answer: Its outcome is “inactive”.

Question: Which outcome does the source give for `CC(=O)OC/C=C(/C)CCC=C(C)C` here?
Answer: Its outcome is “inactive”.

Question: For `C=C(C)C(=O)OCCOC(=O)C(=C)C`, which outcome is on record?
Answer: The outcome was “inactive”.

Question: Which outcome does the source give for `CC(Cl)COP(=O)(OCC(C)Cl)OCC(C)Cl` (stereo not given) here?
Answer: Its outcome is “inactive”.

Question: With `Cc1ccc([N+](=O)[O-])cc1N` as the molecule, how does the outcome read?
Answer: The outcome was “inactive”.

Question: With `CCCCCCCCCCCC(C)=O` as the molecule, how does the AC50 read?
Answer: Its AC50 is 69.4 µM (active).

Question: `CCC(C)C(=O)OCCc1ccccc1` (stereo not given) was tested. Which outcome did it give?
Answer: Its outcome is “inactive”.

Question: For `CC(C)c1ccc(O)c(C(C)C)c1`, which outcome is on record?
Answer: Its outcome is “inactive”.

Question: How did the outcome turn out when `COC(OC)(C(=O)c1ccccc1)c1ccccc1` was run?
Answer: Its outcome is “inactive”.

Question: With `COC(Cc1ccccc1)OC` as the molecule, how does the outcome read?
Answer: The outcome was “inactive”.

Question: Which outcome does the source give for `[Cl][Sc]([Cl])[Cl]` here?
Answer: Its outcome is “inactive”.

Question: `CCCCCCOC(=O)CCCCC(=O)OCCCCCC` was tested. Which outcome did it give?
Answer: The outcome was “inactive”.

Question: `CCCCCC1=CCCC1=O` was tested. Which outcome did it give?
Answer: Its outcome is “inactive”.

Question: With `CCCC(CC)c1ccccc1` (stereo not given) as the molecule, how does the outcome read?
Answer: The outcome was “inactive”.

Question: How did the outcome turn out when `O=C(O)/C=C/c1ccccc1` was run?
Answer: Its outcome is “inactive”.
